# Screening data: PubChem, The Scripps Research Institute Molecular Screening Center
# MITF primary: blocks human microphthalmia-associated transcription factor; inhibition, % at 2.6 µM; actives 0.91% (n = 650,000); O75030; AlphaScreen MITF homodimerization, bead proximity signal; AID 1259374; in the data active = inhibition above about 50%;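 also: 0% = vehicle wells with protein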
# FBW7 act: human FBW7 E3 ligase activation, primary screen | Q969H0 | AlphaScreen FBW7–phospho-cyclin E peptide binding, activator screen | normalized activity (activation), % at 26.1 µM | actives 0.13% (n = 650,000); in the data active = normalized activity above about 1.9%;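 also: purified mutant Fbw7 with reduced substrate affinity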
# Target sequence (Q969H0 whole entry, looked up): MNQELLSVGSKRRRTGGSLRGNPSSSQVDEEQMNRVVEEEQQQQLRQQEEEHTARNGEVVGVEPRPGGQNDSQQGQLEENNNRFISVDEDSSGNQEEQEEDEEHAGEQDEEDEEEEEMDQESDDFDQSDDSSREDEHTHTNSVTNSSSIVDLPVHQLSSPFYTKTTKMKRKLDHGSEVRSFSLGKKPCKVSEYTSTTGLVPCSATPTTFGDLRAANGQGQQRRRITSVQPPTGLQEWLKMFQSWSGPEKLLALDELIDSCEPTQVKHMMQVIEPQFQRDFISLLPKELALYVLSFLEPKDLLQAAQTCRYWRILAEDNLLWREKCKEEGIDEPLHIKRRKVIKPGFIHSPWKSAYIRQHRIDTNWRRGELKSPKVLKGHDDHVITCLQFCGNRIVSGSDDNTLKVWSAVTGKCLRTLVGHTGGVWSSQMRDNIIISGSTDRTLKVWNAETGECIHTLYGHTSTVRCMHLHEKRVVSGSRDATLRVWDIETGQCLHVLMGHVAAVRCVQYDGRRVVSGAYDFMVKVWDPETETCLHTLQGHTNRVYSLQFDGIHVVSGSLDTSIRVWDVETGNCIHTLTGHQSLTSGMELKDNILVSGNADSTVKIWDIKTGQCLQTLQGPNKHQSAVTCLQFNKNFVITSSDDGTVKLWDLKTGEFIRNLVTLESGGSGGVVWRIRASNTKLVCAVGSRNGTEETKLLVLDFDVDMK
# TEAD-YAP block: TEAD-YAP interaction inhibition; AID 1259422; HEK-TIYL cells, TEAD-Gal4/YAP UAS-luciferase luminescence; actives 1.4% (n = 640,000); inhibition, % at 9.12 µM; in the data active = inhibition above about 32%;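 also: 0% = median of test compound wells and 100% = reference inhibitor wells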
# GPR151 activ: activators of human GPR151. PathHunter beta-arrestin GPR151 cells, luminescence. Q8TDV0. actives 1% (n = 650,000). AID 1508602. activation, % at 11.2 µM; in the data active = activation above about 4.9%;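 also: 0% = median of compound wells and 100% = cells with positive control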
# GPR151 confirm: human GPR151 activation, confirmation screen | shares compounds with GPR151 activ | GPR151 PathHunter beta-arrestin cells, luminescence, 90 min; % of EA-reagent control over plate median | 6,700 tested, under 10 active | activation, % at 11.2 µM;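 active = mean percent activation across replicates above the confirmation screen cutoff of 4.91%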
# GPR119 ag: GPR119 activation, counter-screen for GPR151 activators. shares compounds with GPR151 activ. GPR119 PathHunter beta-arrestin cells, luminescence, 90 min; 0 = compound-well median, 100 = enzyme-acceptor control. activation, % at 11.2 µM. actives 0.3% (n = 6,700). AID 1508611;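 active = mean percent activation in the counterscreen above 29.09%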;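 also: counterscreen on off-target GPR119 to flag nonselective hits from the GPR151 activator screen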
# * marks the source's active call; other numbers are inactive results; / = no result shown; ! = not active in a repeat. Sampled rows, rich in hits. Any-hit rate of the full collection: about 3.5%.
SMILES,MITF primary,FBW7 act,TEAD-YAP block,GPR151 activ,GPR151 confirm,GPR119 ag
COc1cc2c(cc1OC)C(COc1ccc(F)cc1)N(C(=O)/C=C/c1cc(OC)c(OC)c(OC)c1)CC2 (stereo not drawn),5,0,7,6.3*,1,10
COc1cccc(C(=O)COC(=O)CCC(=O)Nc2ccc([N+](=O)[O-])cc2)c1,0,0,0,1,/,/
O=C(NCCCN1CCOCC1)/C(=C/c1ccc(-c2cccc(C(F)(F)F)c2)o1)NC(=O)c1ccc(Cl)cc1,-4,0,-5,9.4*,2,24
O=c1oc2ccccc2cc1-c1csc(Nc2cc(F)ccc2F)n1,9,1,-21,-1,/,/
O=C(Nc1cccc(C(=O)O)c1)/C(=C/c1ccc([N+](=O)[O-])cc1)NC(=O)c1ccccc1,-3,0,-1,-2,/,/
O=S(=O)(c1ccc2c(c1)CCCC2)N1CCN(c2cc(N3CCCC3)ncn2)CC1,16,1,0,0,/,/
COc1ccc(S(=O)(=O)N(CCc2ccccc2)CC(=O)NCCCO)cc1,6,0,15,1,/,/
COc1cc(/C=N/Nc2ncnc3nc[nH]c23)cc(OC)c1OC,1,0,-7,-1,/,/
COc1ccc(/C=C(/C#N)c2nc3ccccc3[nH]2)cc1,2,0,-51,-2,/,/
Cc1sc2c(c1C)C(=O)NC(c1cn(Cc3ccccc3)c3ccccc13)N2 (stereo not drawn),-8,0,-2,6.1*,1,-1
O=C(CSc1nc2ccsc2c(=O)n1CC1CCC(C(=O)O)CC1)Nc1nccs1 (stereo not drawn),6,0,8,1,/,/
CCOC(=O)C1=C(O)/C(=C\c2ccc(F)cc2)N=C1C,-3,0,5,0,/,/
O=C(CCC1CCCCC1)Nc1nn[nH]n1,1,0,1,7.7*,1,4
COc1ccc(/C=N/Nc2nc(C)c([N+](=O)[O-])c(N(C)c3ccccc3)n2)cc1OC,-1,0,14,5.5*,1,2
COc1ccccc1N1CCN(Cc2cc([N+](=O)[O-])c(O)c3ncccc23)CC1,28,-1,6,-1,/,/
COc1cccc(CN2CCN(Cc3ccccc3Br)CC2)c1OC,35,0,-21,-2,/,/
CCOC(=O)c1cnc(SC2CC(=O)N(c3cccc(F)c3)C2=O)nc1N (stereo not drawn),-2,0,0,7.5*,0,4
Cc1ccc(NC(=O)c2cccc(N3C(=O)CCC3=O)c2)cc1,7,0,3,-1,/,/
CN(CCCN1CCCCC1)C(=O)CC1C(=O)NCCN1CC1CCCCC1 (stereo not drawn),-8,0,-2,0,/,/
O=C(c1cccnc1)N1CCN(CCN2C(=O)C3C4C=CC(C4)C3C2=O)CC1 (stereo not drawn),10,0,-2,0,/,/
O=C(CN1C(=O)C2C3CCC(C3)C2C1=O)Nc1ccc(-n2cnnn2)cc1 (stereo not drawn),5,0,1,5.1*,1,6
O=C(Nc1nc2ccccc2s1)c1ccccc1O,-1,0,-23,0,/,/
O=C1CC2(CCN(C(=O)c3cc(Cl)ccc3[N+](=O)[O-])CC2)Oc2ccccc21,-13,0,7,1,/,/
COC(=O)c1c(NC(=O)C2CC2)sc2c1CCN(C(C)=O)C2,2,0,12,-1,/,/
O=C(Nc1ccccc1)c1cc(N2CCN(c3ccccn3)CC2)nc2ccccc12,6,0,5,5.1*,0,0
SMILES,MITF primary,FBW7 act,TEAD-YAP block,GPR151 activ,GPR151 confirm,GPR119 ag
Clc1cccc(-c2cnn3ccc(NCc4cccnc4)nc23)c1,-16,1,-5,-1,/,/
N#Cc1ccc(C(=O)Nc2cccc(-c3nc4ccccc4[nH]3)c2)cc1,9,0,5,-1,/,/
COc1cccc(OC)c1-c1[nH]nc2nc(-c3ccc(=O)[nH]c3)ccc12,1,0,7,6.7*,-1,-4
CC(C)[C@H]1CN(Cc2ccco2)CCN1C(=O)N1CCOCC1,3,0,3,1,/,/
C=C(C)c1nc2ccc(-c3ccc4nc(C(=C)C)oc(=O)c4c3)cc2c(=O)o1,18,0,0,0,/,/
Cc1sc2ncnc(Nc3ccncc3)c2c1C,4,0,8,5.3*,0,20
Cc1sc2ncnc(Sc3nnc4ccccn34)c2c1C,10,0,-6,3,/,/
O=c1[nH]c(CN2CCOCC2)nc2scc(-c3cccs3)c12,-12,0,-4,0,/,/
CCOc1ccc(NC2=CC(=O)C=CC2=O)cc1,26,0,8,5.8*,0,-2
CCn1ncc(CNC(=O)c2cc3nc(-c4ccco4)cc(C(F)(F)F)n3n2)c1C,2,0,20,5.0*,1,-1
CCOC(=O)c1c(NC(=O)CSc2n[nH]c(N)n2)sc(C(C)=O)c1C,6,0,-4,13*,0,-3
COc1cccc2cc(-c3csc(NC(C)=O)n3)c(=O)oc12,-1,0,-9,2,/,/
O=C1c2ccccc2NC(c2ccccn2)N1c1ccc(Cl)cc1 (stereo not drawn),4,0,-18,-2,/,/
O=C(O)CNC(=O)CC1S/C(=N/N=C/c2ccccc2O)NC1=O (stereo not drawn),5,0,2,4,/,/
COc1cccc(OC)c1C(=O)Nc1ncc([N+](=O)[O-])s1,11,0,5,5.7*,0,-9
CN1CCN(c2c(F)cc3c(=O)c(C(=O)O)cn(CCF)c3c2F)CC1,17,0,3,6.3*!,0,3
COC(=O)c1nc(N)sc1-c1ccc(Cl)c(Cl)c1,2,0,-1,7.6*,0,-4
COc1cc(Nc2nc(C)cc(NC3CC3)n2)cc(OC)c1OC,3,0,11,5.9*,1,1
Cc1ccccc1NC(=S)N(Cc1cccc(Br)c1)CC1CCC(C(=O)O)CC1 (stereo not drawn),-1,0,0,7.6*,-1,-2
Cn1c(=O)c2c(SCCC3OCCO3)nc(C3CCCCC3)nc2n(C)c1=O,-15,0,-4,7.9*,3,8
CCOCCn1ccc2c(OCC(=O)NCCOC)cccc2c1=O,8,0,0,14*,1,2
O=C(Cc1n[nH]c(=O)c2ccccc12)Nc1ccccn1,7,0,0,5.4*,0,-7
CCOC(=O)C1C(=O)C=C(c2cccc(OC)c2)CC1c1ccccc1C (stereo not drawn),-4,0,9,1,/,/
Oc1c(Br)cc(Br)cc1/C=N/Nc1ccccn1,27,0,18,-1,/,/
CCOC(=O)N1CCN(C(=O)CNC(=O)c2nn(-c3ccc(OC)cc3OC)c(=O)c3ccccc23)CC1,3,0,-11,5.3*,0,10
Fc1ccc(-c2cc(NCCCn3ccnc3)nc(-c3ccncc3)n2)cc1,43,0,-4,1,/,/
